SMILES strings stand for the structures. Inconclusive results are not listed. Entries that show only a call come without a potency. Activity calls are given as the source filed them. Calls come from the whole dose curve; as a rule, active = well fitted inhibition curve with a large enough effect; inconclusive = small, poorly fitted or top-dose-only effect; inactive = no such curve, though single readings can be large or run the other way. Where a SMILES comes first, the peptide text is derived from it. Bridges are numbered along the chain shown (N, C = ends). [ ]: non-standard residue; d: D form. hArg = N=C(N)NCCCC[C@H](N)C(=O)O; Mpa = O=C(O)CCS
Potency is the fitted concentration of half-maximal effect.

The assay can be described thus: S16 Schwann cell PMP22 intronic element firefly luciferase assay (AID 624032). Note: nearly all actives have a fitted effect of over 30% in size. The conditions noted are these: S16 rat Schwann cells, PMP22 element FLuc, 24 h; series mostly up to 57.5 µM. The gist of the method:
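Rat S16 Schwann cells stably carrying firefly luciferase driven by a PMP22 intronic element, in 10% FBS, treated 24 h at 37 C. ONE-Glo luminescence normalized to PTC124 control and DMSO (0%); curves classed by r2, magnitude and activity.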
Consider `CNc1c2c(nn1C)CCCC2`, for which the Potency result was “inactive”.

For the compound `NC(=O)CCCCC1CCSS1` (configuration not stated), the Potency entry is “inactive”. As for `C[C@H]1COc2c(C3(N)CC3)c(F)cc3c(=O)c(C(=O)O)cn1c23`, the entry is “inactive”; as for `Cc1cc(NC(=O)C2=C(O)c3ccccc3S(=O)(=O)N2C)no1`, “inactive”; as for `Cc1c(NC(=O)c2cccnc2)c(=O)n(-c2ccccc2)n1C`, “inactive”.

With `CC[N+](C)(CC)CCOC(=O)C1c2ccccc2Oc2ccccc21`, the Potency entry is “inactive”. As for `Cn1c([N+](=O)[O-])cnc1COC(N)=O`, the entry is “inactive”; as for `CCOC(=O)[C@H](CCc1ccccc1)N[C@@H](C)C(=O)N1CCC[C@H]1C(=O)O`, 14.4 nM (active). The same measure for `CC(=O)N(CC(O)CO)c1c(I)c(C(=O)NCC(O)CO)c(I)c(C(=O)NCC(O)CO)c1I` (configuration not stated): “inactive”; for `O=C(NCCCN1CCOCC1)c1ccc(Cl)cc1`: “inactive”.

In the case of `O=C(O)CCC(=O)O`, the Potency result is “inactive”. With `CC(=O)NCc1c(I)c(NC(C)=O)c(I)c(C(=O)O)c1I`, the Potency entry is “inactive”.

With `CC(=O)OC[C@H]1O[C@@](COC(C)=O)(O[C@H]2O[C@H](COC(C)=O)[C@@H](OC(C)=O)[C@H](OC(C)=O)[C@H]2OC(C)=O)[C@@H](OC(C)=O)[C@@H]1OC(C)=O`, the Potency result was “inactive”. On to `Nc1ncnc2c1ncn2[C@@H]1O[C@H](COP(=O)(O)O)[C@@H](O)[C@H]1O`, for which the Potency entry was “inactive”. In the case of `NS(=O)(=O)c1ccc(NC(=O)CCC(=O)O)cc1`, the Potency result is “inactive”. As for `O=C(/C=C/c1ccccc1)OCc1ccccc1`, the entry is “inactive”; as for `O=C(Cn1ccnc1[N+](=O)[O-])NCCO`, “inactive”. As for `Cn1c(=O)c2c(ncn2CCO)n(C)c1=O`, the entry is “inactive”.

As for `Cc1c(I)c(=O)n(-c2ccccc2)n1C`, the Potency entry is “inactive”. `CN1CCN(C(=O)C2CCCCC2)CC1`: the Potency result was “inactive”. As for `O=c1[nH]cnc2nc[nH]c12`, the entry is “inactive”; as for `O=C(O)c1cc(=O)c2ccccc2o1`, “inactive”. The same measure for `CC(CSC(=O)c1ccccc1)C(=O)N1C[C@@H](Sc2ccccc2)C[C@H]1C(=O)O` (some centres not stated): “inactive”. Regarding `COc1cc(C(=O)NCCCCCC(=O)O)cc(OC)c1OC`, the Potency entry was “inactive”.

Take `Cc1[nH]c(C)c(Cl)c(=O)c1Cl`: the Potency result was “inactive”. On to `Nc1ccncc1N`, for which the Potency result was “inactive”. As for `NC(=O)[C@@H]1CSSCCC(=O)N[C@@H](CCCCN=C(N)N)C(=O)NCC(=O)N[C@@H](CC(=O)O)C(=O)N[C@@H](Cc2c[nH]c3ccccc23)C(=O)N2CCC[C@H]2C(=O)N1` ([Mpa][hArg]GDWPC-NH2; disulfide 1-7), the entry is “inactive”; as for `CCCCCC(C)N` (configuration not stated), “inactive”. In the case of `O=c1[nH]c2cc(C(F)(F)F)c(N3CCOCC3)cc2n(CP(=O)(O)O)c1=O`, the Potency result is “inactive”. As for `CN1C[C@@H]2C[C@H]1CN2c1cc2c(cc1F)c(=O)c(C(=O)O)cn2C1CC1`, the entry is “inactive”.

In the case of `CC(CN(C)C)C(C)(O)Cc1ccc(Cl)cc1` (configuration not stated), the Potency entry is “inactive”. The same measure for `C[N+](C)(C)CC[N+]1(C)Cc2c(Cl)c(Cl)c(Cl)c(Cl)c2C1`: “inactive”.

The values are drawn from PubChem BioAssay (NCATS).
